Assay [1] in a line: inhibitors of TNFa-induced NFkB p65 translocation, primary screen, imaging, HUVEC, MLSMR starter and 10KST1 sets (AID 438;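 active = inhibition above 20% together with a positive visual image hit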;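 note: compound added about 3h40 before a 20 min TNFalpha stimulation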;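 for inhibition: signal is the nuclear over cytoplasmic p65 intensity ratio per well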). As to conditions: HUVEC TNFa-induced p65 nuclear translocation; cell count: measured here: nuclei count (cytotoxicity indicator), at 2.08 µM; inhibition: at 2 µM, stronger effect = higher value, 0% TNFa-plus-vehicle, 100% no-TNFa wells.
The nature of assay [2]: reduction of polyQ htt aggregates in cells – imaging, exon1htt(103Q)mCFP cells, high-content imaging, primary screen (AID 483;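 active = visual image review flags a hit and inhibition of aggregation exceeds 20%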;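 note: compound exposure lasted 3 days before fixation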;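 for nuclei count: percent of the per-plate median nuclei count of sample wells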). As to conditions: exon1htt(103Q)mCFP cell line, aggregate imaging, at 2 µM; inhibition of aggregation: stronger effect = higher value; nuclei count: measured here: cell count, toxicity.
Assay [3] can be described thus: endothelial E-selectin expression blockers – imaging, HUVEC, immunofluorescence, MLSMR starter and 10KST1 sets, primary screen (AID 487;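 active = visually confirmed hit in the image check and inhibition above 20%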;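 for inhibition: signal is fraction of cell area covered by stained E-selectin grains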;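 for nuclei count: 100% = median nuclei count of all wells on the same plate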). As to conditions: HUVEC TNFalpha-induced E-selectin immunofluorescence imaging, at 2 µM; inhibition: stronger effect = higher value; nuclei count: measured here: cell number, toxicity.
Assay [4] can be described thus: Primary imaging screen for DUSP6 inhibitors that restore phospho-Erk in transfected HeLa cells, chemical complementation (AID 609;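 active = compounds giving at least 50% inhibition in the cell-based MKP-3 phosphatase rescue imaging test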;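 for inhibition: phospho-Erk level distribution per well compared with pooled transfected vehicle control wells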). The note with it: HeLa MKP-3 transfected, phospho-Erk imaging KS statistic, at 10 µM, cells stimulated with TPA for 15 min.
Assay [5] has as its target Dual specificity protein phosphatase 6 (Homo sapiens) (UniProt Q16828). The assay is described as above. The note with it: HeLa MKP-3 transfected, phospho-Erk imaging KS statistic; at 10 µM; stronger effect = higher value; cells stimulated with TPA for 15 min.
Assay [6] has as its target Voltage-gated potassium channel subunit beta-2 (Rattus norvegicus) (UniProt P62483). Kind of assay: inhibitors of rat Kvbeta2 reductase activity – biochemical, NADPH fluorescence, primary screen (AID 622;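 active = fluorescence slope higher than the sample average by over 3 SD, cut at about -0.22 in these data, passing the limit was not always enough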;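 note: slope of raw intensity against log time taken from 70 to 1610 s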). The note with it: recombinant KvBeta, 4-cyanobenzaldehyde reduction, at 10 µM, stronger effect = higher value.
The target is the same in assay [7]. Kind of assay: enhancers of rat Kvbeta2 NADPH turnover – biochemical, NADPH fluorescence, primary screen (AID 623;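 active = NADPH fluorescence slope more negative than the mean of all samples by about 3 SD, 99.7% confidence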;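 note: fluorescence intensity change per second fitted from 20 to 320 s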). The note with it: Recombinant KvBeta, NADPH fluorescence decrease slope, 10 min; at 10 µM; stronger effect = lower value.
In assay [8] the target is Alpha-2C adrenergic receptor (Homo sapiens) (UniProt P18825). Kind of assay: compounds altering alpha2C-coupled GIRK flux – cell-based, HEK293 alpha2C/GIRK1/2, thallium flux, primary screen (AID 624;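 active = fluorescence slope after compound addition differing from the mean of all screened samples at 99.7% confidence, in either direction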;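 note: slope of fluorescence ratio to pre-addition baseline per second over 15 to 24 s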). As to conditions: thallium flux BTC fluorescence, at 10 µM, actives lie on both sides.
Assay [9] in a line: inhibitors of larval lipid processing in zebrafish, primary screen, whole organism, PED6 fluorescence, gall bladder and intestine (AID 686;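 active = a full or partial loss of lipid-probe fluorescence in the fish gall bladder, intestine or both, judged by eye; inactive = no fluorescence loss, or compound toxic to the fish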;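 note: larvae 5 to 7 days old with five fish per well; signal comes from phospholipase A2 cleavage of quenched PED6 carried via bile; overnight exposure to compound and PED6 before scoring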). As to conditions: Zebrafish larvae PED6 lipid processing, fluorescence scoring; screened at 20 µM (by protocol).
A short description of assay [10]: loss of swimming-algae plug formation – whole organism, Chlamydomonas reinhardtii, WT vs cilia-less mutant, absorbance, 96-well, primary screen (AID 463189).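 Note: 0% = wild type cc124 cells in DMSO and 100% = ciliumless bld1 mutant cells.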 The note with it: Chlamydomonas reinhardtii gravitaxis, OD600 absorbance, 2 days; at 10 µM; stronger effect = higher value.
A short description of assay [11]: blockers of RIG-like receptor reporter activation – cell-based, Sendai virus stimulus, luciferase, 10K MLSCN set, TLR/RLR signaling modifier project, primary screen (AID 602276;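 active = inhibition at or above 50% at 10 µM; inactive = inhibition below 50%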;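 note: firefly luciferase from ISG56 promoter only with Renilla not read in this screen; 0% = Sendai virus plus DMSO and 100% = medium plus DMSO without virus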). The note with it: HEK293 RL24 IRF3 luciferase reporter, at 10 µM, stronger effect = higher value.
Assay [12] in a line: TLR3 IRF3 reporter activation blockers – cell-based, poly I:C stimulus, luciferase, 10K MLSCN set, primary screen (AID 602277;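 active = inhibition of the reporter signal at or above 50%; inactive = inhibition below 50%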). As to conditions: HEK293-TLR3 RL24 IRF3 luciferase reporter, at 10 µM, stronger effect = higher value. In general terms: Reporter assays use an easily measured gene product as a stand-in for the process of interest.
Where [13] appears, read: measured here: cell density z-score.
The mark [14] stands for this setting: measured here: nuclear c-Myc green intensity z-score.
Setting [15] is: measured here: nuclear pErk red intensity z-score, stronger effect = higher value.

The record followed here is PubChem BioAssay.

“And” between values parts separate entries of the source, which are not always exact repeats. Equal entries are not always repeated. The source made the active and inactive calls.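 Rule for the calls, unless noted: active = inhibition at or above 50% relative to wild type and mutant plate controls; inactive = inhibition below 50%.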

Dual specificity protein phosphatase 6 (Homo sapiens), sequence (Q16828 whole entry, looked up): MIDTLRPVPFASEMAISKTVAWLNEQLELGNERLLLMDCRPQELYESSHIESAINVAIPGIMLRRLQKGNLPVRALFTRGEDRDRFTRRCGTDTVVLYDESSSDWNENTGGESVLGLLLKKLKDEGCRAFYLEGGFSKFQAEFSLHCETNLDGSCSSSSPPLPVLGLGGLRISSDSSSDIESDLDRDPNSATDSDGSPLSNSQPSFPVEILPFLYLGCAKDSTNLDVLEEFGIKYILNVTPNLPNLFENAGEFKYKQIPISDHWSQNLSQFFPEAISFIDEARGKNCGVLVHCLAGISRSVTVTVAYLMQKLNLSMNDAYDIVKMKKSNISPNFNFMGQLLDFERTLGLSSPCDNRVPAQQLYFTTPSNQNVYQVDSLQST
Alpha-2C adrenergic receptor (Homo sapiens), sequence (P18825 whole entry, looked up): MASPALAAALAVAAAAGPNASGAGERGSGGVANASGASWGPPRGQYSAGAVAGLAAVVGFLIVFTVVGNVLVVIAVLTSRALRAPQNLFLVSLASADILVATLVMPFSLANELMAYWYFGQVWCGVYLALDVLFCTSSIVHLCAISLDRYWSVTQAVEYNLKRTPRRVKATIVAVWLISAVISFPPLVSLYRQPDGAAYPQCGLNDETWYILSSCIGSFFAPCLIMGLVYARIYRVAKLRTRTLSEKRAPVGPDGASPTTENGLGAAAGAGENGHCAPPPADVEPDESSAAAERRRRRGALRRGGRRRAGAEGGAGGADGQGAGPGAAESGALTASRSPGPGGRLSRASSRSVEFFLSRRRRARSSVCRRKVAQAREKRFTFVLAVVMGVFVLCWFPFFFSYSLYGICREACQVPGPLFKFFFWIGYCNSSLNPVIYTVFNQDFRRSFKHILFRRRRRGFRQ
Voltage-gated potassium channel subunit beta-2 (Rattus norvegicus), sequence (P62483 whole entry, looked up): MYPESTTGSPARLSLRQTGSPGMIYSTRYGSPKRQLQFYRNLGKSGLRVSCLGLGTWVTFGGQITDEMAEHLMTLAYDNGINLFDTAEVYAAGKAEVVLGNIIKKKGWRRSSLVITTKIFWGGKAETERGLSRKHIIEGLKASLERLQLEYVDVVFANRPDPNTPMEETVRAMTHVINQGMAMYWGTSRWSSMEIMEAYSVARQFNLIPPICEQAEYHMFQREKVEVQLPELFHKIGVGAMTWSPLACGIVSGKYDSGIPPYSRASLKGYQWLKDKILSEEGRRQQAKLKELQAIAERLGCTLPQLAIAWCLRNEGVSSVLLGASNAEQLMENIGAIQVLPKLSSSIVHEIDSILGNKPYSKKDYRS

The term inhibition denotes the drop in the measured response relative to a control, in per cent. For `CN(C)CCC=C1c2ccccc2CCc2ccccc21`, the cell count in assay [1] is 541. Besides, the inhibition in [1] is -3.1% (inactive); in assay [3], -17.7% (inactive); in assay [5], -0.493% (inactive); in assay [10] it was 6.87% (inactive) and 12.5% (inactive); in [11] it was -9.05% (inactive); in assay [12], 51% (active). Also, in assay [2], the inhibition of aggregation is 2.1% (inactive). Besides, the nuclei count in [2] amounted to 107%; in assay [3] it was 126%. The figures for the z-score in assay [4] (setting [13]), in assay [4] (setting [14]) and in assay [4] (setting [15]) were 0.892, -0.494 and 0.732, respectively. The fluorescence slope in assay [6] was -0.449 (inactive). Further, in [7], the NADPH fluorescence slope was -6.5e-05 (inactive). Also, the slope in [8] was 0.00605 (inactive). The call in assay [9] was inactive.

Turning to `CCc1ccccc1NC(=O)CSC1=C(C#N)C(c2ccc(O)c(OC)c2)C2=C(CCCC2=O)N1` (configuration not stated), in assay [1], the cell count amounted to 554. Besides, the inhibition in assay [1] was -8.4% (inactive); in assay [3], -146% (inactive); in assay [5] it was 13.2% (inactive); in assay [10], 22.1% (inactive); in assay [11], 18.6% (inactive); in assay [12], 20% (inactive). Also, the inhibition of aggregation in assay [2] is -29.5% (inactive). In addition, the nuclei count in [2] worked out at 109%; in assay [3], 137%. Also, the z-score in assay [4] (setting [13]) is -0.0849; in assay [4] (setting [14]), -0.0258; in assay [4] (setting [15]), 0.52. Further, the fluorescence slope in [6] is -0.422 (inactive). The NADPH fluorescence slope in assay [7] is -3.5e-05 (inactive). In addition, in assay [8], the slope is 0.00571 (inactive). In assay [9], the compound was called inactive.

Turning to `CN(C)C(=O)Oc1cccc([N+](C)(C)C)c1`, the cell count in [1] was 531 and 586. The inhibition in assay [1] was -9.9% (inactive) and -7.8% (inactive); in [3], -9.8% (inactive) and -52% (inactive); in assay [5] it was 17.3% (inactive) and -0.493% (inactive); in [10], -1.35% (inactive) and 24.7% (inactive) and 16% (inactive); in [11] it was 14.9% (inactive) and 3.46% (inactive); in assay [12] it was 31.8% (inactive) and 16.1% (inactive). In addition, the inhibition of aggregation in [2] was 17.2% (inactive) and -13.6% (inactive). In addition, the nuclei count in [2] was 74.9% and 106%; in assay [3] it was 104% and 142%. In addition, the z-score in assay [4] (setting [13]) was 0.51 and -0.93; in assay [4] (setting [14]), 1.04 and 0.599; in assay [4] (setting [15]), 0.404 and -0.0753. Besides, the fluorescence slope in assay [6] was -0.425 (inactive) and -0.463 (inactive). In addition, the NADPH fluorescence slope in assay [7] was -3.3e-06 (inactive) and -0.000178 (inactive). The slope in assay [8] was 0.00518 (inactive) and 0.00527 (inactive). Moreover, in [9], the result was inactive.

As for `CN(C)[C@@H]1C(=O)C(C(N)=O)=C(O)[C@@]2(O)C(=O)C3=C(O)c4c(O)ccc(Cl)c4[C@@H](O)[C@H]3C[C@@H]12`, in assay [1], the cell count is 524. In addition, the inhibition is -3% (inactive) in assay [1]; -35.1% (inactive) in assay [3]; 9.37% (inactive) in assay [5]; 54.1% (active) and 88% (active) in [10]; 17.1% (inactive) in [11]; 24.2% (inactive) in assay [12]. Also, the inhibition of aggregation in assay [2] is 77.8% (active). In addition, the nuclei count in assay [2] is 96.8%; in assay [3] it was 93%. Moreover, the z-score in assay [4] (setting [13]) was 0.892; in [4] (setting [14]), 0.579; in assay [4] (setting [15]) it was -1.42. For the same compound, the fluorescence slope in assay [6] was -0.537 (inactive). Further, the NADPH fluorescence slope in assay [7] was -2.5e-05 (inactive). For the same compound, the slope in assay [8] was 0.00572 (inactive). Further, the outcome in [9] is “active; no signal in intestine only”.

On to `O/N=C/c1ccc(OCC(O)COc2ccc(/C=N/O)cc2)cc1`, for which, in assay [1], the cell count came to 678. For the same compound, the inhibition in [1] is 3.9% (inactive); in assay [3], -37.7% (inactive); in assay [5] it was -8.59% (inactive); in [10], 13.7% (inactive); in [11], -3.4% (inactive); in assay [12], -9.91% (inactive). Also, the inhibition of aggregation in assay [2] is 8.1% (inactive). Moreover, the nuclei count in assay [2] worked out at 104%; in assay [3] it was 114%. For the same compound, the z-score was 0.736 in [4] (setting [13]), -0.218 in [4] (setting [14]) and -0.78 in assay [4] (setting [15]). Further, the fluorescence slope in assay [6] was -0.33 (inactive). Besides, the NADPH fluorescence slope in [7] was -1e-05 (inactive). The slope in [8] is 0.00891 (inactive). Also, the compound was classed as inactive in assay [9].

For the compound `CN(C)CCN(Cc1ccccc1)c1ccccn1`, the cell count in [1] stood at 526. For the same compound, the inhibition was -10.5% (inactive) in [1]; -31.1% (inactive) in [3]; 9.37% (inactive) in assay [5]; 49.5% (inactive) in assay [10]; 11.1% (inactive) in assay [11]; 33.9% (inactive) in assay [12]. Besides, in [2], the inhibition of aggregation is 18.7% (inactive). Further, the values for the nuclei count in [2] and in [3] were 98.3% and 109%, respectively. Further, the figures for the z-score in [4] (setting [13]), in assay [4] (setting [14]) and in assay [4] (setting [15]) were -0.393, 0.385 and -0.67, respectively. Further, the fluorescence slope in assay [6] is -0.432 (inactive). The NADPH fluorescence slope in assay [7] was -8.6e-05 (inactive). The slope in [8] was 0.00588 (inactive). Besides, the result in [9] was inactive.
